Source: PubChem
Only some compounds are listed: those with a hit (about 9.4% of all), similar ones and a draw of the others.
ELG1 genotox: qHTS screen for small molecules that induce genotoxicity in human embryonic kidney (HEK293T) cells expressing luciferase-tagged ELG1. HEK293T ELG1-luciferase reporter, luminescence, 16 h. actives 1.3% (n = 330,000). Potency, µM (top dose mostly 46 µM), usual class: activators; also: nearly all actives have a fitted effect of over 60% in size
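Cells (2,000/well) expressing the ELG1-luciferase fusion are dosed by pin tool and kept 16 hr at 37 °C, 5% CO2. Signal comes from ONE-Glo luciferase reagent after 30 min at room temperature.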
FLuc modulator: qHTS profiling assay for firefly luciferase inhibitor/activator using purifed enzyme and Km concentrations of substrates (counterscreen for miR-21 project); Luciferin 4-monooxygenase (Photinus pyralis), P08659; purified FLuc, Km substrates, luminescence inhibition; Potency, µM (doses to about 57.5 µM), hits mostly inhibitors; actives 6.9% (n = 360,000); AID 588342, 2011; also: nearly all actives have a fitted effect of over 55% in size
Target sequence (P08659 whole entry, looked up): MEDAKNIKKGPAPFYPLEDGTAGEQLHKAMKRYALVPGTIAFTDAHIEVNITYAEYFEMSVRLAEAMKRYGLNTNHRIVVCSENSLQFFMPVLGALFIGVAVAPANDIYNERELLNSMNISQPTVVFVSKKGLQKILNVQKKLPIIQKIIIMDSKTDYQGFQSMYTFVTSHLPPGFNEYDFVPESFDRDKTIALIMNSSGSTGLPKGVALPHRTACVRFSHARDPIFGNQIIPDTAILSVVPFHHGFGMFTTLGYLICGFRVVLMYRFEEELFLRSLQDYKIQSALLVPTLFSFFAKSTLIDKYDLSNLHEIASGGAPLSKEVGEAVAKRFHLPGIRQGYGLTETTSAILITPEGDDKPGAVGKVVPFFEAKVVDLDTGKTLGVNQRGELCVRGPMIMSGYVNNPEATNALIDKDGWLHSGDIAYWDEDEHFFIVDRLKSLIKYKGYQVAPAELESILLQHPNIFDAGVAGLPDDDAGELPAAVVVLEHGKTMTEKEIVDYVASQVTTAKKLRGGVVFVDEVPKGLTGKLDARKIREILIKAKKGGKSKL
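Purified P. pyralis luciferase, 10 nM final, with Km-level 10 uM D-luciferin and 10 uM ATP in 50 mM Tris acetate pH 7.5, 10 mM Mg acetate, 0.01% Tween-20, 0.05% BSA; 6-point qHTS titration about 60 µM downward; luminescence read.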
NPC1 promoter act: qHTS Assay for NPC1 Promoter Activators. Huh7 NPC1 promoter luciferase reporter, 24 h. Potency, µM (top dose mostly 9.22 µM), actives largely listed as activators. actives 2.4% (n = 320,000); also: nearly all actives have a fitted effect of over 60% in size
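In 1536-well qHTS, Huh7 cells harboring an NPC1 promoter–luciferase construct received compound for 24 h; activation was quantified by luminescence following luciferase reagent addition.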
Rab9 promoter act: qHTS Assay for Rab9 Promoter Activators. AID 485297, 2010. actives 2.8% (n = 320,000). Potency, µM (series often up to 9.22 µM), most hits filed as activators. Huh7 Rab9 promoter-luciferase reporter, luminescence, 24 h; also: nearly all actives have a fitted effect of over 60% in size
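Luciferase signal after 10 min detection reagent at ambient indicates Rab9 promoter upregulation; stably transfected Huh7 cells were treated 24 h with compound in DMSO at 37 °C, 5% CO2.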
SMN2 splice enh: qHTS Assay for Enhancers of SMN2 Splice Variant Expression; actives 2.8% (n = 210,000); AID 1458, 2008; HEK293 SMN2-luciferase splicing reporter, luminescence, 30-36 h; Potency, µM (top dose mostly 46.1 µM), usual class: activators; also: nearly all actives have a fitted effect of over 55% in size
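qHTS luciferase splicing reporter: luminescence rises when SMN2 exon 7 is included in transfected HEK293 cells. Compound exposure lasted 30-36 h at 37C, with 4.5 mM final sodium butyrate as control, followed by a ONE-Glo read.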
ELG1 repair inh: qHTS screen for small molecules that inhibit ELG1-dependent DNA repair in human embryonic kidney (HEK293T) cells expressing luciferase-tagged ELG1; actives 2.3% (n = 330,000); HEK293T ELG1-luciferase reporter, luminescence, 16 h; DNA damage induced by 5-fluorouridine; Potency, µM (top dose mostly 46.1 µM), usual class: inhibitors; also: nearly all actives have a fitted effect of over 55% in size
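Reporter activity after DNA damage by 5-fluorouridine is monitored. Compound-treated cells incubate 16 hr at 37 °C, then ONE-Glo is added for 30 min before luminescence reading.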
Hits are given with their value; 0 = inactive; ? = inconclusive; - = no result shown; [ ] = remark or other dose. Calls follow the shape of the dose curve; as a rule, active = well fitted curve in the direction sought with a large enough effect; inconclusive = small, poorly fitted or top-dose-only effect, or another doubt; inactive = no such curve, though single readings can be large; an effect the other way counts as inactive or inconclusive.

SMILES	ELG1 genotox	FLuc modulator	NPC1 promoter act	Rab9 promoter act	SMN2 splice enh	ELG1 repair inh
O=[N+]([O-])c1cccn2cc(-c3ccc(Br)cc3)nc12	?	?	?	2.82µM	-	?
CCOC(=O)c1ccccc1NC(=O)N1CCC(CN2CCCCC2)CC1	-	0	-	-	-	-
COc1ccc(/C=N\NC(=O)c2cccc([N+](=O)[O-])c2)cc1Cn1cc([N+](=O)[O-])cn1	0	0	0	0	-	14.6µM
CCCn1cc(S(=O)(=O)c2ccc(CC)cc2)c(=O)c2ccccc21	-	0	-	-	0	-
O=[N+]([O-])c1cc(C2Nc3cccc4cccc(c34)N2)ccc1Cl	0	0	?	0	0	0
CCOc1ccccc1Nc1nnc(-c2cc3cc(Cl)ccc3oc2=O)s1	-	0	-	-	-	-
Cc1cc2oc(C(=O)Nc3sc4c(c3C(=O)NCC3CCCO3)CCC4)cc(=O)c2cc1C (stereo not drawn)	-	0	-	-	0	-
CCOC(=O)/C(C#N)=C/Nc1cc(OC)ccc1OC	0	0	0	0	0	?
COc1ccc(NC(=S)Nc2cccnc2)c(OC)c1	0	0	0	0	0	0
O=c1nc(Nc2ccccc2)oc2ccccc12	?	17µM	2.8µM	?	-	?
COc1cccc(CNC(=O)c2ccc(NC(=O)N3CCCCc4ccccc43)cc2)c1OC	-	0	-	-	-	-
Cc1ccccc1-c1nnc(CN2CCN(c3ccccn3)CC2)o1	-	0	-	-	0	-
CCn1c(Oc2ccccc2C)nc2c1c(=O)n(C)c(=O)n2C	0	0	0	0	-	?
O=c1c2cc(-c3ccccc3)sc2ncn1-n1cccc1	?	0	1.78µM	1.78µM	?	?
COc1ccc(OCCCC(=O)Nc2cccc(SC)c2)cc1	0	0	0	0	0	0
COc1ccc2c(=O)c3ccccc3oc2c1	?	12µM	3.5µM	?	-	?
O=C(c1cc(Cl)nc2ccccc12)N1CCCCC1	0	0	0	0	0	0
O=C(Nc1ccc(-c2cn3ccsc3n2)cc1)c1ccc(F)c(S(=O)(=O)N2CCOCC2)c1	0	0	0	0	0	16µM
CCOC(=O)c1ccc(NC(=O)CSc2ccc(-c3ccccn3)nn2)cc1	?	11µM	0	0	-	0
Cc1cc(C(=O)CN2C(=O)C(=O)N(Cc3ccccc3)C2=O)c(C)n1Cc1ccccc1	0	-	-	-	-	0
Cc1ccc(C(=O)Nc2nccs2)cc1	?	8.5µM	2.8µM	2.2µM	10µM	?
Cc1ccc(Nc2nc(N)c([N+](=O)[O-])c(N3CCOCC3)n2)cc1C	0	0	0	0	0	13µM
O=C(Nc1nc2ccccc2n1CCN1CCOCC1)c1ccccc1	0	0	0	0	-	?
CCOC(=O)C1=NN(C(=O)c2ccc(OC)cc2)C(O)(c2ccc(Cl)cc2)C1 (stereo not drawn)	0	0	0	0	0	0
NNc1nc(-c2ccccc2)cc(-c2ccc(Br)cc2)n1	0	?	0	0	-	0
SMILES	ELG1 genotox	FLuc modulator	NPC1 promoter act	Rab9 promoter act	SMN2 splice enh	ELG1 repair inh
CNC(=S)N(Cc1cccs1)Cc1cc2cc(OC)ccc2[nH]c1=O	0	0	0	0	0	?
COc1ccc(NC(=O)C(C(C)C)N2Cc3ccccc3C2=O)cc1 (stereo not drawn)	-	0	-	-	-	-
Cc1cccc(/C=C(\C#N)c2nc3ccccc3c(=O)[nH]2)c1	-	0	-	-	0	-
O=C(c1ccccc1)N1N=C(c2ccccc2)CC1(O)C(F)(F)F (stereo not drawn)	0	0	0	0	-	0
Cc1ccc2oc(/N=C(\N)NC(=O)C3CC3)nc2c1	?	0.849µM	0.631µM	0.447µM	-	?
O=C1CSC(=S)N1/N=C/c1ccc(O)c(O)c1O	0	?	0	0	-	23µM
CC1=NN(c2cccc(C(=O)O)c2)C(=O)/C1=C\C=C/c1ccccc1	0	2.39µM	0	0	0	?
COc1ccc(C(=O)Nc2sc(C)c(-c3ccccc3)c2C#N)cc1OC	0	?	0	0	0	26µM
CCOc1ccc(C(=O)OCC(=O)Nc2ccc3c(c2)OCCO3)cc1OC	0	0	0	0	-	0
COc1ccc(C(=O)Nc2cc(OC)c(NC(=O)c3ccco3)cc2OC)cc1	0	?	0	0	0	?
COC(=O)Sc1nnc(-c2ccc(Br)cc2)o1	0	19µM	0	0	0	0
Cc1csc(NC(=O)Cc2c(F)cccc2Cl)n1	?	?	3.5µM	3.2µM	-	?
Cc1cc(C)n(Cc2ccc(NC(=O)c3nn(C)cc3[N+](=O)[O-])cc2)n1	0	0	0	0	0	?
O=C(Nc1ccc2c(c1)OCO2)c1cncc(Br)c1	0	27µM	?	?	0	?
Cc1ccc(CNc2ccc(N3CCOCC3)cc2)s1	4.1µM	0.95µM	2.5µM	3.5µM	18µM	?
Cc1cccc(-n2c(=O)c3ccccc3n(Cc3ccc(F)cc3)c2=O)c1	-	0	-	-	0	-
O=C(/C=C/c1ccccc1)NC(=S)NNC(=O)Cc1cccs1	0	0	0	0	13µM	0
Cc1cccc(C(=O)Nc2sc3c(c2C(=O)NC(C)C)CCCC3)c1	-	0	-	-	0	-
CC(C)(C)c1ccc(OCCC(=O)OCC(=O)NC2CCCCC2)cc1	0	17µM	0	0	-	0
CN(C)C(CNC(=O)c1cc2ccccc2oc1=O)c1ccccc1 (stereo not drawn)	?	15µM	3.5µM	?	-	?
Cc1ccccc1C(=O)NCCSc1ccccc1	7.3µM	9.5µM	3.5µM	2.8µM	13µM	?
O=C(Nc1ccon1)c1ccc(Br)s1	0	0	0	0	-	0
CC1CCC(C(=O)O)([C@H](Br)C(=O)O)CC1 (stereo partly drawn)	-	-	-	-	0[9.22 µM]	-
CCOc1ccccc1C(=O)Nc1cccc(-c2ccc(N3CCOCC3)nn2)c1	?	1.5µM	?	4.5µM	-	?
Cc1ccc(C(=O)NCC(=O)OCC(=O)c2ccc(C)c([N+](=O)[O-])c2)cc1	0	0	0	0	0	0
O=C(Nc1ccc2oc(-c3cccc4c(Br)cccc34)nc2c1)c1ccc(F)cc1	-	0	-	-	0	-
COc1ccc(NC(=O)Nc2ccc(F)cc2F)cc1	?	5.4µM	2.2µM	2.8µM	20µM	?
